Among the data in ChEMBL document CHEMBL3433997, “St. Jude Leishmania screening dataset” (2016) are inhibition values, retold here.

Molecules are shown by their SMILES.

Type in all cases: functional
Assay [1] deals with Solute carrier family 2, facilitated glucose transporter member 1 (Homo sapiens) (UniProt P11166). Briefly: ST_JUDE_LEISH: Cytotoxicity at 2uM final concentration against transgenic Leishmania Mexicana promastigotes LmGLUT1 that are glucose transport deficient and complemented with the human glucose transporter GLUT1. Activity is measured by DNA content using SYBR green in vitro.
Chain of Solute carrier family 2, facilitated glucose transporter member 1 (Homo sapiens) (P11166 whole entry): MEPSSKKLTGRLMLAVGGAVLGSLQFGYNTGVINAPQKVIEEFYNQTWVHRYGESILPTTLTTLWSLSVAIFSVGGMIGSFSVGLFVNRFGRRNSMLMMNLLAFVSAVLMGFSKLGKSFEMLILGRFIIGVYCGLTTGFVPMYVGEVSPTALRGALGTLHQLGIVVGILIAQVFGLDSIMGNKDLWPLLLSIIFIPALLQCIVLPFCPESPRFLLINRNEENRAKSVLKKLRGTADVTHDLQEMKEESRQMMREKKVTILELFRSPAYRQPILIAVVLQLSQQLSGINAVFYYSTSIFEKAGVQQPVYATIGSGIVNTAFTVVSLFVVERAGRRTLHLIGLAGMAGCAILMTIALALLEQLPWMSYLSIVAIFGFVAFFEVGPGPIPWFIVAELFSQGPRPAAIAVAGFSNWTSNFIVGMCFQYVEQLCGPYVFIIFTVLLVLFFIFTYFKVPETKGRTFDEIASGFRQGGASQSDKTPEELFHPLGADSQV

Assay [2] deals with Hexose transporter 1 (Plasmodium falciparum) (UniProt O97467). Briefly: ST_JUDE_LEISH: Cytotoxicity at 2uM final concentration against transgenic Leishmania Mexicana promastigotes LmPfHT that are glucose transport deficient and complemented with the Plasmodium falciparum hexose transporter. Activity is measured by DNA content using SYBR green in vitro.
The target of assay [3] is Glucose transporter (Leishmania mexicana) (UniProt O61059). In words: ST_JUDE_LEISH: Cytotoxicity at 2uM final concentration against transgenic Leishmania Mexicana promastigotes LmGT2 that are glucose transport deficient and complemented with the L. Mexicana glucose transporter 2. Activity is measured by DNA content using SYBR green in vitro.

One may read the inhibition as the change of the read-out against control, counted positive when it falls.

As to `Oc1ccc(CCCNc2nc(NCc3cccc4ccccc34)nc(N3CCCNCC3)n2)cc1`, the inhibition in assay [1] is -0.67%; in assay [2], -0.2%; in assay [3], 1.52%.

Consider `Cc1ccccc1C1CCN(C2CCC(NC(=O)c3ccc(-c4ccccn4)s3)CC2)CC1` (configuration not stated), for which the inhibition in assay [1] was -4.15%; in assay [2] it was -2.96%; in assay [3], -1.37%.

Consider `Cc1cccc2nc(-c3ccc(-c4cccc(NC(=O)c5cnccc5C(F)(F)F)c4)cc3)[nH]c12`, for which the inhibition in assay [1] stood at 11.2%; in assay [2], 10.4%; in assay [3], 8.19%.

`C(=N\Nc1nccc2sc(-c3cccnc3)cc12)/c1cccnc1`: the inhibition in assay [1] was 2.11%; in assay [2], 1.38%; in assay [3], 1.05%.

`COc1ccc(S(=O)(=O)NC2CCN(c3ccnc4cc(Cl)ccc34)C2)cc1` (configuration not stated): the inhibition came to 4.03% in assay [1], 1.1% in assay [2] and 0.63% in assay [3].

On to `CC(=O)Oc1cc(OCc2ccccc2)c(OC(C)=O)c(OCc2ccccc2)c1`, for which the values for the inhibition in assay [1], in assay [2] and in assay [3] were 6.3%, 5.31% and -0.19%, respectively.

Turning to `COc1cc(OCCCCCCON2C(=N)N=C(N)NC2(C)C)cc(OC)c1OC`, the inhibition in assay [1] came out at 7.66%; in assay [2], 8.02%; in assay [3], 6.93%.

With `O=C(O)Cc1ccc(-c2c[nH]c3ncc(-c4cccc5ncccc45)cc23)cc1`, the inhibition worked out at 2.28% in assay [1], 1.77% in assay [2] and 0.63% in assay [3].

As for `O=C(Nc1ccc(OC2CCN(Cc3ccccc3)CC2)c(Cl)c1)c1ccco1`, the inhibition in assay [1] turned out to be 8.6%; in assay [2], 10.1%; in assay [3], 8.63%.

As to `COc1cc(Nc2ccnc3cc(-c4ccccn4)ccc23)cc(OC)c1OC`, the values for the inhibition in assay [1], in assay [2] and in assay [3] were 5.56%, 8.67% and 5.6%, respectively.

With `COc1ccc2nccc([C@@H](O)CN3CCC(NCc4nc5c(cc4Cl)OCC(=O)N5)C(F)C3)c2c1` (some centres not stated), the inhibition is 1.37% in assay [1], 0.56% in assay [2] and 0.2% in assay [3].

For `COc1cc2nc(C)nc(Nc3cccc(Br)c3)c2cc1OC`, the inhibition in assay [1] is -0.77%; in assay [2], -0.52%; in assay [3], -0.03%.

As to `Cc1cc(N/N=C/c2cccc([N+](=O)[O-])c2)c2cc(F)ccc2n1`, the inhibition is 2.55% in assay [1], 1.82% in assay [2] and 0.14% in assay [3].

As to `CCOc1cc2ncnc(Nc3ccc(OCc4ccccc4Br)c(OC)c3)c2cc1OCC`, the values for the inhibition in assay [1], in assay [2] and in assay [3] were 5.55%, 5.15% and 2.49%, respectively.

On to `CN(C)c1cc2c(Nc3ccc4nc(Cc5ccccc5)[nH]c4c3)ncnc2cn1`, for which the figures for the inhibition in assay [1], in assay [2] and in assay [3] were 4.02%, 5.87% and 2.46%, respectively.

As to `COc1ccccc1-n1ccnc1SCC(=O)Nc1cccc(C(F)(F)F)c1`, the inhibition in assay [1] worked out at 3.36%; in assay [2] it was 1.61%; in assay [3] it was 2.6%.

In the case of `Nc1cc(/C=C/c2ccc([N+](=O)[O-])s2)nc2ccccc12`, the inhibition in assay [1] was determined as 16.4%; in assay [2], 16.5%; in assay [3] it was 8.5%.

In the case of `N=C(NCC1CC1c1ccccc1)c1cccc(C(=N)NCC2CC2c2ccccc2)n1` (configuration not stated), the inhibition in assay [1] amounted to 5.1%; in assay [2] it was 5.88%; in assay [3], 6.3%.

Regarding `CC(C)c1ccc(C(NC(=O)C2CCCCC2)c2ccc3cccnc3c2O)cc1` (configuration not stated), the inhibition is -0.43% in assay [1], -0.57% in assay [2] and -1% in assay [3].

With `COc1ccc(CN2CCN(Cc3cc(Cl)ccc3O)CC2CCO)c(C)c1C` (configuration not stated), the inhibition in assay [1] was -1.12%; in assay [2], 0.94%; in assay [3], 0.13%.

On to `COc1ccc2c(=NN=Cc3ccncc3)cc(C)[nH]c2c1`, for which the results for the inhibition in assay [1], in assay [2] and in assay [3] were 4.05%, 3.94% and 3.63%, respectively.

In the case of `COc1cccc(OC)c1CN1CCC(N(C)CCCCCCCCN2CCC(OC(=O)Nc3ccccc3-c3ccccc3)CC2)CC1`, the inhibition in assay [1] was 105%; in assay [2], 108%; in assay [3], 74.3%.

Consider `N#CC(c1ccc(F)cc1)c1ccc2c(C(F)(F)F)cc(C(F)(F)F)nc2n1` (configuration not stated), for which the inhibition came out at 3.66% in assay [1], 4.6% in assay [2] and 1.81% in assay [3].

Consider `OCCOCn1cnc2cnc(N[C@H]3OC[C@H](O)[C@@H](O)[C@@H]3O)nc21`, for which the inhibition is 0.99% in assay [1], 2.06% in assay [2] and 1.69% in assay [3].

As for `O=C(/C=C/c1ccc(Cl)c(Cl)c1)NCCCCCN1CCC(C(=O)Nc2ccc(Cl)cc2)CC1`, the inhibition is 1.92% in assay [1], 0.72% in assay [2] and 2.78% in assay [3].

On to `O=C(Nc1cn(-c2ccc(OCc3cccc(F)c3)c(Cl)c2)c2ncncc12)c1ccncc1`, for which the inhibition stood at 1.53% in assay [1], 1.05% in assay [2] and 2.96% in assay [3].

Consider `COc1cc(/C=C/C(=O)NCC(CCNc2cc(=O)c3ccccc3[nH]2)NCc2cc(Br)cc(Br)c2)cc(OC)c1` (configuration not stated), for which the values for the inhibition in assay [1], in assay [2] and in assay [3] were 2.85%, 3.71% and 2.37%, respectively.

For `O=C(/C=C/c1ccc(Cl)c(Cl)c1)NCCCCCN1CCCN(C(=O)Nc2ccc(C(F)(F)F)cc2)CC1`, the inhibition was 2.96% in assay [1], 2.53% in assay [2] and 5.5% in assay [3].

On to `CC(=O)Nc1nc(C(=O)Nc2cccc(-c3cccc(-c4nc5cccc(C)c5[nH]4)c3)c2)cs1`, for which the inhibition in assay [1] worked out at 6.67%; in assay [2], 1.89%; in assay [3] it was 14.6%.

Regarding `Cc1ccc(NC(C)C(=O)Nc2ccccc2)cc1S(=O)(=O)N1CCCCCC1` (configuration not stated), the inhibition in assay [1] was determined as 10.6%; in assay [2], 9.81%; in assay [3] it was 9.12%.

As for `COc1ccc(CNCCCCCCNCc2ccc(OC)c3ccccc23)c2ccccc12`, the inhibition in assay [1] was 59.7%; in assay [2], 97.2%; in assay [3], 103%.

Consider `COc1ccc(CN2CCCN(Cc3cccc(NC(=O)c4ccc(Cl)c(Cl)c4)c3)CC2)cc1`, for which the inhibition worked out at 2.61% in assay [1], 4.62% in assay [2] and 0.01% in assay [3].

Take `CCCCCCn1c(Sc2ccc(C#N)c([N+](=O)[O-])c2)nnc1-c1ccccc1`: the inhibition in assay [1] came out at 8.64%; in assay [2] it was 11.1%; in assay [3], 6.76%.

With `COc1ccc(-c2cnc3[nH]cc(-c4ccncc4)c3c2)cc1OC`, the inhibition in assay [1] is 68.3%; in assay [2], 72.8%; in assay [3], 65.3%.
